# Source: PubChem BioAssay
# An excerpt weighted towards active compounds, which were near 19% of everything screened.
# IL1B secr inh – inflammasome signaling inhibition, IL-1 beta readout; THP-1 LPS/ATP IL-1B secretion, AlphaLISA, 16 h; hits give low values; activity change, % at 57.5 µM; 360,000 tested, 4.7% active; AID 743279; in the data active = activity change below about -50%; inconclusive = mostly about -30% to -49%
#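 THP-1 cells pretreated 1 hr with compounds (up to 57.5 uM final), then stimulated with LPS (250 ng/mL final) plus ATP (1.25 mM final); secreted IL-1B measured by AlphaLISA after 16 hr, decreased signal indicating inhibition.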
# HT1080-NT tox – kills 2HG-producing HT-1080-NT fibrosarcoma cells; Potency, µM (titrated, usually from 46.1 µM), for inactives: top-dose activity, negative = less viability, actives largely listed as cytotoxic; 360,000 tested, 1.6% active; HT-1080-NT fibrosarcoma viability, CellTiter-Glo ATP luminescence, 48 h;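 also: NT is the 2HG producing partner of a matched IDH1 knockdown line; potency is read from the fitted curve at half-maximal effect; 0% = DMSO-treated cells and -100% = media-only wells without cells; nearly all actives have a fitted effect of over 55% in size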
#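 A 48-hour cytotoxicity screen used HT-1080-NT cells plated 2 hours before compound delivery. ATP-based CellTiter-Glo luminescence measured viability, normalized to DMSO and no-cell controls.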
# TDP1 cell CPT – growth inhibition of DT40 Tdp1-/-;hTDP1 cells with camptothecin (screen for TDP1 inhibitors) | chicken DT40 Tdp1-/-;hTDP1 cells + 20 nM CPT, ATP luminescence, 48 h | Potency, µM (series often up to 46.2 µM), for inactives: top-dose activity change, negative = growth inhibition, actives largely listed as inhibitors | 420,000 tested, 12% active | AID 686979; also: potency is read from the fitted curve at half-maximal effect; nearly all actives have a fitted effect of over 55% in size
#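 Chicken DT40 Tdp1-/- cells stably complemented with human TDP1 were seeded at 400 cells/well in medium containing 20 nM camptothecin, exposed to pin-transferred compounds, and grown at 37 °C for at least 48 hr. Viability was read as ATP luminescence.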
# TDP1 cell noCPT – qHTS for Inhibitors of human tyrosyl-DNA phosphodiesterase 1 (TDP1): qHTS in cells in absence of CPT; DT40 Tdp1-/- hTDP1 cells, no CPT, ATP luminescence, 48 h; Potency, µM (series often up to 46.2 µM), for the others: top-dose activity change, negative = growth inhibition, usual class: inhibitors; 420,000 tested, 15% active; AID 686978, 2013; also: potency is read from the fitted curve at half-maximal effect; nearly all actives have a fitted effect of over 55% in size
#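 No-CPT arm: Tdp1-/-;hTDP1 DT40 cells (400/well) plus compounds, incubated ≥48 hr at 37 °C. Readout CellTiter-Glo luminescence.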
# ELG1 DNA repair – ELG1-dependent DNA repair inhibition. 330,000 tested, 2.3% active. Potency, µM (titrated, usually from 46.1 µM), for the others: at the highest dose activity change, negative = inhibition, most hits filed as inhibitors. HEK293T ELG1-luciferase reporter, luminescence, 16 h; DNA damage induced by 5-fluorouridine. AID 504467; also: potency is read from the fitted curve at half-maximal effect; nearly all actives have a fitted effect of over 55% in size
#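 HEK293T cells expressing luciferase-tagged ELG1 (2,000/well) received 5-Fluorouridine plus compound or DMSO for 16 hr at 37 °C. Luciferase was read by ONE-Glo luminescence after 30 min at room temperature.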
# HT1080 IDH1KD tx – HT-1080 IDH1 knockdown cell toxicity (counter line). 360,000 tested, 2% active. Potency, µM (doses to about 46.1 µM), without a hit: at the highest dose activity, negative = toxicity, hits mostly cytotoxic. AID 686971. HT-1080 IDH1 knockdown viability, ATP luminescence, 48 h;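 also: potency is read from the fitted curve at half-maximal effect; 0% = DMSO wells and -100% = cell-free medium wells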
#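 Luminescent ATP read-out (CellTiter-Glo, 10 min at room temperature) after 48 h compound exposure at 37 °C gave viability of IDH1-knockdown HT-1080 cells. Activity was normalised to DMSO and cell-free wells, then fitted as concentration-response curves.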
# * hit, by the source's call; ? = inconclusive; nt = no result shown; [ ] = dose if it differs, or a comment. Unless noted, calls follow the shape of the dose curve; as a rule, active = well fitted curve in the direction sought with a large enough effect; inconclusive = small, poorly fitted or top-dose-only effect, or another doubt; inactive = no such curve, though single readings can be large; an effect the other way counts as inactive or inconclusive. Unless noted, % is scaled to controls: 0 for no effect and ±100 for the full control effect.
SMILES,IL1B secr inh,HT1080-NT tox,TDP1 cell CPT,TDP1 cell noCPT,ELG1 DNA repair,HT1080 IDH1KD tx
COc1ccc(C(=O)OCC(=O)NC2CCCCCCC2)cc1OC,3,1%,3%,-21%,-24%,1%
CCS(=O)(=O)c1ccc2oc(SCC(=O)N3CCCCC3)nc2c1,35,7%,-19%,?,?,5%
CCOc1cc(N2CCOCC2)c(OCC)cc1NC(=O)c1cc(C)cc(C)c1,-7,2%,13µM*,12µM*,?,9%
COc1cc2nc(NC3CCN(Cc4ccccc4)CC3)nc(N3CCCN(C)CC3)c2cc1OC,nt,6.3µM*,5µM*,5µM*,nt,2.8µM*
O=C(Nc1cc(C(F)(F)F)ccc1N1CCCCC1)C1=COCCO1,0,3%,?,?,nt,3%
CCn1c(=O)n(CC)c2cc(N3CCCCC3)c(NC(=O)Nc3ccccc3C(F)(F)F)cc21,nt,nt,12µM*,10µM*,nt,nt
COc1cc(OC)cc(-c2nc(-c3ccc(Br)cc3)no2)c1,-14,13%,-6%,-19%,27%,-7%
CN1CCN(CC(=O)Nc2cc(S(=O)(=O)N3CCOCC3)ccc2Cl)CC1,-1,-5%,-21%,1%,25%,-2%
O=C1c2ccccc2C(=O)N1CCCOc1ccccc1,44,4%,7%,7%,?,1%[9.24 µM]
Cc1nnn(-c2nonc2N)c1C(=O)N/N=C/c1ccccc1O,31,6.5µM*,4.1µM*,4.6µM*,?,8.2µM*
COc1ccc(NC(=O)c2c(C(=O)Nc3ccccc3)sc3nc(C)cc(=O)n23)cc1,nt,nt,-18%,-7%,nt,nt
CC1(C)Cc2nc3sc4c(=O)n(CC(=O)NCc5ccco5)cnc4c3cc2CO1,36,?,4.6µM*,8.2µM*,?,10µM*
COc1ccccc1-c1nnc(NC(=O)CCS(=O)(=O)c2ccccc2)o1,-81*,?,23µM*,18µM*,-9%,-19%
CC(C)c1onc(C(=O)NCc2ccccc2)c1[N+](=O)[O-],-9,-8%,16µM*,21µM*,0%,-18%
O=c1c2cn[nH]c2nc(SCc2ccccc2F)n1-c1ccc(Br)cc1,-149*,0%,?,?,?,18µM*
COc1ccc(-c2cc(=O)oc3c(C)c(OC(C)C(C)=O)ccc23)cc1 (stereo not drawn),?,-15%,?,?,-18%,-18%
CC1=C(C(=O)NC2CC(C)(C)Cc3c2cnn3-c2cccc(F)c2)OCCO1 (stereo not drawn),-7,17%,?,?,?,0%
COc1cccc(/C=N/NC(=O)CNC(=O)CCc2ccccc2)c1O,232,?,?,?,?,21µM*
CCOC1=C2CN(S(=O)(=O)c3ccc(C)cc3)C(c3ccccc3)CC2N(S(=O)(=O)c2ccc(C)cc2)C(c2ccc(Br)cc2)C1 (stereo not drawn),1,23%,-8%,?,nt,22%
O=C1c2ccccc2C(=O)c2c1oc(C(F)(F)F)c2C(=O)c1ccccc1,-84*,?,12µM*,16µM*,?,23µM*
Cc1ccccc1OC(C)C(=O)N1CCN(c2ccccn2)CC1 (stereo not drawn),4,7%,-12%,1%,0%,5%
O=C(Nc1cc(C(F)(F)F)cc(C(F)(F)F)c1)c1ccc(Cn2cc(C(F)(F)F)ccc2=O)cc1,29,-12%,21µM*,16µM*,-4%,-22%
O=C(NCCS(=O)(=O)N1CCN(c2ccccc2F)CC1)c1ccc(Cl)cc1,-1,0%,-2%,-21%,-10%,2%
C=CCNC1=C2C[C@@H](C)C[C@H](OC)[C@H](O)[C@@H](C)/C=C(\C)[C@H](OC(N)=O)[C@@H](OC)/C=C\C=C(/C)C(=O)NC(=CC1=O)C2=O,nt,nt,1.1µM*,0.38µM*,nt,nt
